{
  "source": "PubChem BioAssay (NCATS)",
  "key": {"[1]": {"experiment": "qHTS drug screen for cell cycle checkpoint inhibitors in PARPi-resistant BRCA-mutant ovarian cancer cell lines. (AID 1963452)", "conditions": "PEO1/OlaR viability, CellTiter-Glo luminescence, 96 h, stronger effect = lower value", "how_it_was_run": "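PEO1, PEO4 and PEO1/OlaR ovarian cancer cells, 600 per well, exposed 96 h at 37C to a dilution series. Viability read by CellTiter-Glo luminescence, normalized to DMSO and empty wells; activity summarized as Z-AUC.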"}, "[2]": {"experiment": "Dual reporter qHTS for antagonist of Pregnane X Receptor (hPXR) against the NCATS DSHEA and TCM libraries: Fluorescence Readout (AID 1920061; active = well fitted curve in the direction sought with a large enough effect; note: 0% is about no effect)", "conditions": "PXR dual reporter cells, antagonist mode; series mostly up to 40 µM", "how_it_was_run": "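Rifampicin-stimulated (2 uM final) hPXR-luciferase HepG2 cells were treated for 24 h with DSNP/TCM substances. Viability came from CellTiter-Fluor fluorescence, reporter activity from ONE-Glo luminescence.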"}, "[3]": {"experiment": "qHTS for identification of novel therapeutic agents for treatment of microphthalmiaassociated transcription factor (MiT) renal cell carcinoma (RCC) (AID 1963991)", "conditions": "CellTiter-Glo, 48 h, stronger effect = lower value", "how_it_was_run": "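Viability of three TFE3-fusion renal carcinoma lines measured by CellTiter-Glo after 48 h treatment with each of 1912 compounds at 11 concentrations. Responses scaled between DMSO (100%) and empty wells (0%) before curve fitting.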"}, "[4]": {"conditions": "measured here: PEO1 parental Z-AUC"}, "[5]": {"conditions": "TFE3-RCC UOK109 viability, measured here: UOK109 Z-AUC"}, "[6]": {"conditions": "TFE3-RCC viability, measured here: UOK124 Z-AUC"}, "[7]": {"conditions": "TFE3-RCC viability, measured here: UOK145 Z-AUC"}},
  "note": "Inconclusive results are not listed. Activity calls are given as the source filed them. Unless noted, calls come from the whole dose curve.",
  "data": [
    {"smiles": "CN[C@@H](C)[C@H]1[C@H](O)C[C@@]2(C)[C@@H]3CC[C@H]4C(C)(C)[C@@H](NC)CC[C@@]45C[C@@]35CC[C@]12C", "values": [
      {"measurement": "Z-AUC", "setting": "[1]", "value": "0.117 (inactive)"},
      {"measurement": "Z-AUC", "setting": "[1]; [4]", "value": 0.364},
      {"measurement": "Z-AUC", "setting": "[1]; measured here: PEO4 Z-AUC", "value": 0.673}
    ]},
    {"smiles": "CC(C)(CO)[C@@H](O)C(=O)NCCC(=O)O", "values": [
      {"measurement": "outcome", "setting": "[2]", "value": "inactive"},
      {"measurement": "Z-AUC", "setting": "[1]", "value": "-0.0324 (inactive)"},
      {"measurement": "Z-AUC", "setting": "[1]; [4]", "value": 0.0769},
      {"measurement": "Z-AUC", "setting": "[1]; measured here: PEO4 Z-AUC", "value": 0.104},
      {"measurement": "z-score", "setting": "[3]; [5]", "value": 1.12},
      {"measurement": "z-score", "setting": "[3]; [6]", "value": 0.429},
      {"measurement": "z-score", "setting": "[3]; [7]", "value": -0.0311}
    ]},
    {"smiles": "O[C@@H](COc1cccc2ncccc12)CN1CCN(C2c3ccccc3[C@@H]3[C@H](c4ccccc42)C3(F)F)CC1", "note": "(stereo partly drawn)", "values": [
      {"measurement": "Z-AUC", "setting": "[1]", "value": "-1.07 (inactive)"},
      {"measurement": "Z-AUC", "setting": "[1]; [4]", "value": -1.13},
      {"measurement": "Z-AUC", "setting": "[1]; measured here: PEO4 Z-AUC", "value": -0.777}
    ]},
    {"smiles": "COc1ccc(Cn2ccc3ccc(C(=O)NO)cc32)cc1", "values": [
      {"measurement": "Z-AUC", "setting": "[1]", "value": "1.36 (inactive)"},
      {"measurement": "Z-AUC", "setting": "[1]; [4]", "value": 1.01},
      {"measurement": "Z-AUC", "setting": "[1]; measured here: PEO4 Z-AUC", "value": 1}
    ]},
    {"smiles": "COc1ccc2c(c1)c(C1=C(c3c[nH]c4ccccc34)C(=O)NC1=O)cn2CCCN(C)C", "values": [
      {"measurement": "Z-AUC", "setting": "[1]", "value": "-1.63 (inactive)"},
      {"measurement": "Z-AUC", "setting": "[1]; [4]", "value": -0.951},
      {"measurement": "Z-AUC", "setting": "[1]; measured here: PEO4 Z-AUC", "value": -1.4}
    ]},
    {"smiles": "OC[C@H]1O[C@@H](OCCc2ccc(O)cc2)[C@H](O)[C@@H](O)[C@H]1O", "values": [
      {"measurement": "outcome", "setting": "[2]", "value": "inactive"},
      {"measurement": "z-score", "setting": "[3]; [5]", "value": 0.167},
      {"measurement": "z-score", "setting": "[3]; [6]", "value": 0.0834},
      {"measurement": "z-score", "setting": "[3]; [7]", "value": -0.171}
    ]},
    {"smiles": "O=C1CCCC(=O)C1C(=O)c1ccc(C(F)(F)F)cc1[N+](=O)[O-]", "values": [
      {"measurement": "Z-AUC", "setting": "[1]", "value": "0.835 (inactive)"},
      {"measurement": "Z-AUC", "setting": "[1]; [4]", "value": 1.44},
      {"measurement": "Z-AUC", "setting": "[1]; measured here: PEO4 Z-AUC", "value": 0.656}
    ]},
    {"smiles": "O=S(=O)(O)c1ccc2cc(N=Nc3cc(S(=O)(=O)O)c4cccnc4c3O)ccc2c1", "values": [
      {"measurement": "Z-AUC", "setting": "[1]", "value": "0.327 (inactive)"},
      {"measurement": "Z-AUC", "setting": "[1]; [4]", "value": -0.476},
      {"measurement": "Z-AUC", "setting": "[1]; measured here: PEO4 Z-AUC", "value": 0.158}
    ]},
    {"smiles": "CC[C@H](CC#N)OC(=O)N[C@@H](C)c1cccc(NC(=O)Nc2ccc(-c3cnco3)c(OC)c2)c1", "values": [
      {"measurement": "Z-AUC", "setting": "[1]", "value": "0.186 (inactive)"},
      {"measurement": "Z-AUC", "setting": "[1]; [4]", "value": -0.393},
      {"measurement": "Z-AUC", "setting": "[1]; measured here: PEO4 Z-AUC", "value": -0.852}
    ]},
    {"smiles": "CNC(=O)[C@H](Cc1ccccc1)NC(=O)[C@H](CC(C)C)[C@H](CSc1cccs1)C(=O)NO", "values": [
      {"measurement": "Z-AUC", "setting": "[1]", "value": "-0.0435 (inactive)"},
      {"measurement": "Z-AUC", "setting": "[1]; [4]", "value": -0.157},
      {"measurement": "Z-AUC", "setting": "[1]; measured here: PEO4 Z-AUC", "value": 0.653}
    ]},
    {"smiles": "NC(=O)c1noc([C@H](CCCC2CCCCC2)CC(=O)NO)n1", "values": [
      {"measurement": "Z-AUC", "setting": "[1]", "value": "1.33 (inactive)"},
      {"measurement": "Z-AUC", "setting": "[1]; [4]", "value": 0.607},
      {"measurement": "Z-AUC", "setting": "[1]; measured here: PEO4 Z-AUC", "value": 0.522}
    ]},
    {"smiles": "CN(C)CCCNC(=O)c1ccc(-c2cc(O)c3ncccc3c2)cc1", "values": [
      {"measurement": "Z-AUC", "setting": "[1]", "value": "-0.763 (inactive)"},
      {"measurement": "Z-AUC", "setting": "[1]; [4]", "value": -0.299},
      {"measurement": "Z-AUC", "setting": "[1]; measured here: PEO4 Z-AUC", "value": -0.292}
    ]},
    {"smiles": "Nc1[nH]nc2nnc(-c3c(-c4ccccc4)nn4ccccc34)cc12", "values": [
      {"measurement": "Z-AUC", "setting": "[1]", "value": "-0.433 (inactive)"},
      {"measurement": "Z-AUC", "setting": "[1]; [4]", "value": 0.0529},
      {"measurement": "Z-AUC", "setting": "[1]; measured here: PEO4 Z-AUC", "value": -0.206}
    ]},
    {"smiles": "Nc1ccc(-c2ccc3ncc4ccc(=O)n(-c5cccc(C(F)(F)F)c5)c4c3c2)cn1", "values": [
      {"measurement": "Z-AUC", "setting": "[1]", "value": "-1.37 (inactive)"},
      {"measurement": "Z-AUC", "setting": "[1]; [4]", "value": -2.21},
      {"measurement": "Z-AUC", "setting": "[1]; measured here: PEO4 Z-AUC", "value": -1.55}
    ]},
    {"smiles": "CCN1CCN(c2ccc(Nc3cc(N(C)C(=O)Nc4c(Cl)c(OC)cc(OC)c4Cl)ncn3)cc2)CC1", "values": [
      {"measurement": "Z-AUC", "setting": "[1]", "value": "0.0169 (inactive)"},
      {"measurement": "Z-AUC", "setting": "[1]; [4]", "value": -0.00584},
      {"measurement": "Z-AUC", "setting": "[1]; measured here: PEO4 Z-AUC", "value": 0.0335}
    ]},
    {"smiles": "Cc1ccc2c(c1)C(=O)[C@]1(O)CCN(c3ccccc3)C1=N2", "values": [
      {"measurement": "Z-AUC", "setting": "[1]", "value": "1.54 (inactive)"},
      {"measurement": "Z-AUC", "setting": "[1]; [4]", "value": 1.18},
      {"measurement": "Z-AUC", "setting": "[1]; measured here: PEO4 Z-AUC", "value": 1.07}
    ]}
  ]
}
